Measured values as given in the supplement of paper PMC7380943.

Columns and labels:
[1] = tested on: CLZ3 (HCA2 human fibroblast dual HR-NHEJ reporter); assay: NHEJ repair efficiency (GFP+ cells) relative to control (log10 fold); higher = more non-homologous end joining; conditions: 5 µM; doxycycline 0.5 ug/mL
[2] = tested on: CLZ3 (HCA2 human fibroblast dual HR-NHEJ reporter); assay: HR repair efficiency (tdTomato+ cells) relative to control (log10 fold); higher = more homologous recombination; conditions: 5 µM; doxycycline 0.5 ug/mL
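Wherever HR repair efficiency (tdTomato+ cells) relative to control is given: compound given one day before doxycycline, which switches on I-SceI endonuclease expression to create double-strand breaks within the integrated reporter.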
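Wherever NHEJ repair efficiency (GFP+ cells) relative to control is given: compound given one day ahead of doxycycline, which switches on I-SceI endonuclease to cut the chromosomally integrated reporter and create DSBs.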

Compound	NHEJ repair efficiency (log10) [1]	HR repair efficiency (log10) [2]
COc1ccc(C(C)=O)c(O)c1 [Paeonol]	0.076	0.17
OC[C@H]1OC(O)[C@H](O)[C@@H](O)[C@H]1O (stereo partly drawn) [D-Galactose]	0.00385	-0.0597
COc1cc2ccc(=O)oc2c(OC)c1O [Isofraxidin]	-0.0516	-0.153
CC1(C)O[C@H]1COc1c2ccoc2cc2oc(=O)ccc12 [Oxypeucedanin]	0.0689	0.0078
COc1cc(-c2coc3cc4c(c(OC)c3c2=O)OCO4)cc(OC)c1OC [Irisflorentin]	-0.0524	0.0727
COc1cc(-c2oc3cc(O)cc(O)c3c(=O)c2O[C@@H]2O[C@H](CO)[C@@H](O)[C@H](O)[C@H]2O[C@@H]2O[C@@H](C)[C@H](O)[C@@H](O)[C@H]2O)ccc1O [Isorhamnetin-3-O-Nehesperidine]	-0.039	-0.0649
C[C@H](CC[C@@]1(O)O[C@H]2C[C@H]3[C@@H]4CC=C5C[C@@H](O[C@@H]6O[C@H](CO)[C@@H](O[C@@H]7O[C@@H](C)[C@H](O)[C@@H](O)[C@H]7O)[C@H](O)[C@H]6O[C@@H]6O[C@@H](C)[C@H](O)[C@@H](O)[C@H]6O)CC[C@]5(C)[C@H]4CC[C@]3(C)[C@H]2[C@@H]1C)CO[C@@H]1O[C@H](CO)[C@@H](O)[C@H](O)[C@H]1O [Protodioscin]	-0.00725	-0.042
CC1(C)[C@H](OC(=O)c2ccccc2)CC[C@]2(C)C3=C([C@@H](O)C[C@@H]12)[C@@]1(C)CC[C@@]2(C)CC[C@@](C)(COC(=O)c4ccccc4)C[C@H]2[C@]1(C)CC3 [3,29-Dibenzoyl Rarounitriol]	-0.00463	0.103
CCOC(=O)c1c(C(=O)OCC)c(O)c2ccccc2c1O [Rubidate]	0.0573	0.128
CC(C)=CC(O)C/C(C)=C/COc1c2ccoc2cc2oc(=O)ccc12 (configuration not stated) [Notopterol]	0.0643	0.151
O=C1C[C@@H](c2ccc(O)cc2)Oc2cc(O)cc(O)c21 [Naringenin]	-0.176	-0.025
COc1c(O)cc2oc(-c3ccccc3)cc(=O)c2c1O [Oroxylin-A]	-0.22	0.0535
O=c1cc(-c2ccc(O[C@@H]3O[C@H](CO)[C@@H](O)[C@H](O)[C@H]3O)cc2)oc2cc(O)c([C@@H]3O[C@H](CO)[C@@H](O)[C@H](O)[C@H]3O[C@@H]3OC[C@H](O)[C@H](O)[C@H]3O)c(O)c12 [Vaccarin]	-0.0315	-0.086
O=c1cc(-c2ccc(O)cc2)oc2cc(O)c(O)c(O)c12 [Scutellarein]	-0.103	-0.025
COc1cc2c(cc1OC)[C@@H]1Cc3ccc(OC)c(OC)c3CN1CC2 [Rotundine]	-0.0594	0.112
CC=C1[C@H](O[C@@H]2O[C@H](CO)[C@@H](O)[C@H](O)[C@H]2O)OC=C(C(=O)OC)[C@H]1CC(=O)OC[C@H]1O[C@@H](OCCc2ccc(O)cc2)[C@H](O)[C@@H](O)[C@@H]1O (stereo in doubt) [Specnuezhenide]	0.00632	0.0832
C=C[C@@H]1[C@@H](O[C@@H]2O[C@H](CO)[C@@H](O)[C@H](O)[C@H]2O)OC=C(C(=O)OC)[C@@H]1CCOC(=O)c1cc(O)c(O)c(O)c1 [Cornuside I]	-0.0558	0.0608
CC(C)=CCc1c(O)ccc(C(=O)/C=C/c2ccc(O)cc2)c1O [Isobavachalcone]	0.0115	0.0547
CC(/C=C/C=C(\C)C(=O)O[C@@H]1O[C@H](CO[C@@H]2O[C@H](CO)[C@@H](O)[C@H](O)[C@H]2O)[C@@H](O)[C@H](O)[C@H]1O)=C\C=C\C=C(C)\C=C\C=C(/C)C(=O)O[C@@H]1O[C@H](CO[C@@H]2O[C@H](CO)[C@@H](O)[C@H](O)[C@H]2O)[C@@H](O)[C@H](O)[C@H]1O [Crocin I]	0.0171	0.076
C/C=C(/C)C(=O)O[C@H]1c2cc(OC)c(OC)c(OC)c2-c2c(cc3c(c2OC)OCO3)C[C@H](C)[C@]1(C)O [Wuweizi Ester B]	-0.108	0.0267
C[C@@H]1CC[C@@]2(NC1)O[C@H]1C[C@H]3[C@@H]4CC=C5C[C@@H](O[C@@H]6O[C@H](CO)[C@H](O)[C@H](O[C@@H]7O[C@H](CO)[C@@H](O)[C@H](O)[C@H]7O)[C@H]6O[C@@H]6O[C@@H](C)[C@H](O)[C@@H](O)[C@H]6O)CC[C@]5(C)[C@H]4CC[C@]3(C)[C@H]1[C@@H]2C [Solasonine]	-0.000957	0.0163
